# Results reported in the supplement of paper PMC6522484.
# ± gives the standard deviation of the averaged measurements.
# Assays:
# DLD1 [1] = assay: cell viability (CellTiter-Glo) relative to plate median (fraction of plate median); higher = more viable cells; settings: 5 µM; treatment time 24 h; reporter: 7TFP
# Procedure, shortened: (§1)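 Cells were seeded in 384-well plates; these were colorectal cancer lines stably transduced with lentiviral 7TFP or TCF4/Wnt firefly luciferase reporters. After 24 h, library compounds went in at a final 5 µM, and exposure lasted 24 h. Parallel plates were then read for firefly luciferase or CellTiterGlo luminescence, each well normalised to its plate median, with two independent replicates averaged.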
# HCT116 = assay: as above; settings: 5 µM; treatment time 24 h; reporter: TCF4/Wnt
# Procedure, shortened: as §1
# SW480 [2] = assay: as above; settings: 5 µM; treatment time 24 h; reporter: 7TFP
# Procedure, shortened: as §1
# DLD1 [3] = assay: TCF/Wnt firefly luciferase reporter signal relative to plate median (fraction of plate median); higher = higher Wnt reporter signal; settings: 5 µM; treatment time 24 h; reporter: 7TFP
# Procedure, shortened: as §1
# SW480 [4] = assay: as above; settings: 5 µM; treatment time 24 h; reporter: 7TFP
# Procedure, shortened: as §1
Structure (SMILES),cell viability (DLD1 [1]),cell viability (HCT116),cell viability (SW480 [2]),TCF/Wnt firefly luciferase reporter signal (DLD1 [3]),TCF/Wnt firefly luciferase reporter signal (SW480 [4])
O=c1c(O)c(-c2ccccc2)oc2cccc(O)c12,1.03 ± 0.014,1.02 ± 0.044,1.01 ± 0.045,1.07,0.969 ± 0.021
CC(=O)O[C@]1(C(C)=O)CC[C@H]2[C@@H]3C[C@H](C)C4=CC(=O)CC[C@]4(C)[C@H]3CC[C@@]21C,1.03 ± 0.014,0.989 ± 0.0099,0.96 ± 0.018,0.971 ± 0.18,1 ± 0.035
O=C(Nc1ccccc1)Nc1ccccc1,1.02 ± 0.13,0.996 ± 0.048,1.05 ± 0.092,1.2 ± 0.11,1.01 ± 0.04
C[C@@H]1O[C@H]2O[C@@H]3[C@@H](C)OC(c4ccc5c(c4O)C(=O)c4ccc(C[C@@](C)(O)CC(=O)O)c(O)c4C5=O)C[C@H]3O[C@H]2CC1=O (stereo not given in full) [Fridamycin D],1.14 ± 0.099,0.942 ± 0.12,1.02 ± 0.021,1.14 ± 0.057,1.08 ± 0.021
CCOc1ccc(C(=O)c2ccc(OC)c(O)c2O)cc1,1.01 ± 0.052,1.07 ± 0.028,1 ± 0.038,0.966 ± 0.025,1.03 ± 0.021
COc1c2ccoc2nc2c(OC)c(OCC(O)C(C)(C)O)ccc12 (stereo not given),1.02 ± 0.038,1 ± 0.014,1 ± 0.013,1.03 ± 0.047,1.02 ± 0.057
CC(=O)O[C@H]1C(=O)[C@@]2(C)[C@H]([C@H](OC(=O)c3ccccc3)[C@]3(O)C[C@H](OC(=O)[C@H](O)[C@@H](NC(=O)c4ccccc4)c4ccccc4)C(C)=C1C3(C)C)[C@]1(OC(C)=O)CO[C@@H]1C[C@@H]2O,0.901 ± 0.03,0.498 ± 0.016,1.11 ± 0.092,0.792 ± 0.27,0.755 ± 0.23
Nc1c2ccccc2nc2ccccc12,0.942 ± 0.071,0.919 ± 0.11,1.03 ± 0.021,1.52 ± 0.54,1.01 ± 0.13
C[C@@H]1CC2C3C[C@H](F)C4=CC(=O)C=C[C@]4(C)[C@@]3(F)[C@@H](O)C[C@]2(C)[C@@]1(O)C(=O)COC(=O)C(C)(C)C (stereo not given in full),1.01 ± 0.021,0.925 ± 0.039,1 ± 0.025,1.16 ± 0.064,1.085 ± 0.0071
CC1(C)NC(=O)N(c2ccc([N+](=O)[O-])c(C(F)(F)F)c2)C1=O,1.05 ± 0.084,0.983 ± 0.052,1 ± 0.042,1.02 ± 0.014,0.961 ± 0.044
C[C@]1(O)CC(=O)c2c(ccc3c2C(=O)c2cccc(O)c2C3=O)C1 [Tetrangomycin; Benzanthramycin; LL-AE-705-Y],0.822 ± 0.019,0.978 ± 0.14,1 ± 0.067,0.853 ± 0.065,1.01 ± 0.045
CO/N=C(\C(=O)N[C@@H]1C(=O)N2C(C(=O)O)=C(CSc3nc(=O)c(O)nn3C)CS[C@H]12)c1csc(N)n1,1.06 ± 0.071,1.06 ± 0.071,0.98 ± 0.071,1.1 ± 0.14,0.96 ± 0.057
C=C[C@@](C)(O)CCC1C(=C)CCC2[C@@](C)(CO)CCC[C@]12C (stereo not given in full),1.005 ± 0.0071,1.14 ± 0.16,1.1 ± 0.021,0.967 ± 0.017,1.01 ± 0.067
N[C@@H](Cc1cc(I)c(Oc2ccc(O)c(I)c2)c(I)c1)C(=O)O [LIOTHYRONINE (L- isomer) SODIUM],0.994 ± 0.093,1.04 ± 0.091,1.11 ± 0.064,1.14 ± 0.17,1.055 ± 0.0071
O=C(/C=C/c1ccc(O)c(O)c1)OCCc1ccccc1,0.892 ± 0.031,0.94 ± 0.039,0.963 ± 0.023,0.948 ± 0.059,0.9925 ± 0.0078
CCCCCCCCCCCCCCCC[N+](C)(C)C,0.9465 ± 0.0021,0.907 ± 0.093,0.969 ± 0.12,0.754 ± 0.12,0.701 ± 0.093
COCCc1ccc(OCC(O)CNC(C)C)cc1 (stereo not given),1.14 ± 0.057,0.959 ± 0.025,1.01 ± 0.018,1.14 ± 0.042,1.055 ± 0.0071
C[C@]12C=CC(=O)C=C1CC[C@H]1[C@@H]3C[C@@H](O)[C@](O)(C(=O)CO)[C@@]3(C)C[C@H](O)[C@@]12F,0.999 ± 0.086,1.01 ± 0.047,0.982 ± 0.012,0.951 ± 0.069,0.89 ± 0.15
NCCC(=O)c1ccccc1N,1.03 ± 0.052,1.08 ± 0.057,0.987 ± 0.0085,0.981 ± 0.042,0.838 ± 0.016
COc1ccc(-c2cc(C(F)F)nn2-c2ccc(S(N)(=O)=O)cc2)cc1F,0.869 ± 0.086,1.01 ± 0.014,1.04 ± 0.057,0.983 ± 0.025,0.995 ± 0.078
COc1cc2occ(-c3ccc(O)cc3)c(=O)c2cc1O [Kakkatin],1.04 ± 0.028,1.06 ± 0.14,1.01 ± 0.044,1.22 ± 0.028,1.09 ± 0.064
